According to PubChem BioAssay (NCATS):
Values joined by “and” are separate entries in the source; they are usually repeats but may differ in a detail not shown here. Equal values may be shown once. Records with an inconclusive call do not appear. Active and inactive are the calls of the source. The call rests on the fitted dose curve; in most records, active means well fitted inhibition curve with a large enough effect; inconclusive means small, poorly fitted or top-dose-only effect; inactive means flat fitted curve, though single readings scatter.

Assays:
P93_24 = assay: qHTS profiling for inhibitors of Plasmodium falciparum proliferation (AID 504749);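 further: 0% = DMSO vehicle and full inhibition = artemisinin control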; conditions: P. falciparum in erythrocytes, SYBR Green DNA, 72 h; series mostly up to 28.7 µM
In short: (§1)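 P. falciparum-infected erythrocytes (0.3% parasitemia, 2.5% hematocrit) incubated with compound 72 h at 37 C, 5% CO2. Parasite DNA detected by SYBR Green after lysis, overnight at room temperature; normalised to 0.29 uM artemisinin and DMSO.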

P94_40 = assay: as above; conditions: P. falciparum in erythrocytes, SYBR Green DNA, 72 h; series mostly up to 28.7 µM
In short: as §1

PAD = assay: as above; conditions: P. falciparum in erythrocytes, SYBR Green DNA, 72 h; series mostly up to 28.7 µM
In short: as §1

PC15 = assay: as above; conditions: P. falciparum in erythrocytes, SYBR Green DNA, 72 h; series mostly up to 28.7 µM
In short: as §1

PC26 = assay: as above; conditions: P. falciparum in erythrocytes, SYBR Green DNA, 72 h; series mostly up to 28.7 µM
In short: as §1

PC49 = assay: as above; conditions: P. falciparum in erythrocytes, SYBR Green DNA, 72 h; series mostly up to 28.7 µM
In short: as §1

SC27B = assay: as above; conditions: P. falciparum in erythrocytes, SYBR Green DNA, 72 h; series mostly up to 28.7 µM
In short: as §1

TAB109 = assay: as above; conditions: P. falciparum in erythrocytes, SYBR Green DNA, 72 h; series mostly up to 28.7 µM
In short: as §1

TAB113 = assay: as above; conditions: P. falciparum in erythrocytes, SYBR Green DNA, 72 h; series mostly up to 28.7 µM
In short: as §1

TAB165 = assay: as above; conditions: P. falciparum in erythrocytes, SYBR Green DNA, 72 h; series mostly up to 28.7 µM
In short: as §1

W2 = assay: as above; conditions: P. falciparum in erythrocytes, SYBR Green DNA, 72 h; series mostly up to 28.7 µM
In short: as §1

CRL-7250 = normal cell line; assay: Cytotoxic Profiling of Annotated Libraries Using Quantitative High-Throughput Screening (AID 1296008); conditions: Five cell lines viability, CellTiter-Glo ATP luminescence, 48-72 h; max response: hits give low values; further: potency means the concentration at half of the fitted maximal effect; on max response: on the % scale 0 is the no-effect control and ±100 the full control effect
In short: (§2)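 Cells exposed to compounds for 48 or 72 hr at 37 degrees Celsius. Viability read as ATP-coupled luminescence with CellTiter-Glo after 10 min at room temperature.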

HEK293 = assay: as above; conditions: Five cell lines viability, CellTiter-Glo ATP luminescence, 48-72 h; max response: hits give low values
In short: as §2

NIH3T3 = assay: as above; conditions: Five cell lines viability, CellTiter-Glo ATP luminescence, 48-72 h; max response: hits give low values
In short: as §2

MCC-13 = assay: qHTS assay to identify novel small-molecules to repurpose for Merkel cell carcinoma treatment (AID 1296009); conditions: MCC and control cell lines, CellTiter-Glo viability, 72 h; series mostly up to 46 µM; further: potency means the concentration at half of the fitted maximal effect
In short: (§3)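 Cells were treated for 72 hr at 37 degree celsius with compounds in 8- or 11-point dose response. Viability was read by CellTiter-Glo luminescence, normalized to no-cell (cytotoxicity) and DMSO controls.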

MCC-26 = assay: as above; conditions: MCC and control cell lines, CellTiter-Glo viability, 72 h; series mostly up to 46 µM
In short: as §3

HaCat [1] = assay: Cytotoxic Profiling of Annotated Libraries Using Quantitative High-Throughput Screening (AID 1296008); conditions: Five cell lines viability, CellTiter-Glo ATP luminescence, 48-72 h; max response: hits give low values; further: potency means the concentration at half of the fitted maximal effect; on max response: on the % scale 0 is the no-effect control and ±100 the full control effect
In short: as §2

KB-3-1 = assay: as above; conditions: Five cell lines viability, CellTiter-Glo ATP luminescence, 48-72 h; max response: hits give low values
In short: as §2

HACAT [2] = assay: qHTS assay to identify novel small-molecules to repurpose for Merkel cell carcinoma treatment (AID 1296009); conditions: MCC and control cell lines, CellTiter-Glo viability, 72 h; at 44.8 µM (top of the series) unless noted; further: potency means the concentration at half of the fitted maximal effect
In short: as §3
Further: nearly all actives have a fitted effect of over 60% in size.

O=C(O)c1ccccc1Nc1cccc(C(F)(F)F)c1
inactive: Potency (P93_24) | Potency (P94_40) | Potency (PAD) | Potency (PC15) | Potency (PC26) | Potency (PC49) | Potency (SC27B) | Potency (TAB109) | Potency (TAB113) | Potency (TAB165) | Potency (W2) | max response (CRL-7250) 0.849% | max response (HEK293) 3.56% | max response (NIH3T3) -2.26% | Potency (MCC-13) | Potency (MCC-26)

c1ccc(CCNc2nc(-c3ccccc3)cs2)cc1
inactive: outcome (HaCat [1]) | max response (KB-3-1) -17.2% | max response (NIH3T3) -13.6% | outcome (HACAT [2]) | Potency (MCC-13) | Potency (MCC-26)
active: Potency (HEK293) 11.9 µM

CC(=O)O[C@H]1C[C@@]2(C)[C@@H](C[C@@H](O)[C@H]3[C@@]4(C)CC[C@@H](O)[C@@H](C)[C@@H]4CC[C@@]32C)/C1=C(\CCC=C(C)C)C(=O)O
inactive: outcome (CRL-7250) | max response (HEK293) -11.3% | max response (KB-3-1) -11.2% | outcome (KB-3-1) | outcome (NIH3T3)

CCCOC(=O)c1ccc(O)cc1
inactive: Potency (P93_24) | Potency (P94_40) | Potency (PAD) | Potency (PC15) | Potency (PC26) | Potency (PC49) | Potency (SC27B) | Potency (TAB109) | Potency (TAB113) | Potency (TAB165) | Potency (W2) | max response (CRL-7250) 4.61% | max response (HEK293) -6.34% | max response (KB-3-1) -6.63% and -13.7% | max response (NIH3T3) 3.51% | Potency (MCC-13)

COC(=O)c1nc(Cl)c(Cl)nc1N
active: Potency (CRL-7250) 5.31 µM | Potency (HEK293) 0.841 µM | Potency (NIH3T3) 10.6 µM | Potency (MCC-13) 0.944 µM | Potency (MCC-26) 8.41 µM

Clc1ccccc1-c1nc(-c2ccncc2)no1
inactive: Potency (P94_40) | Potency (PC26) | Potency (PC49) | Potency (SC27B) | Potency (TAB113) | max response (CRL-7250) -4.27% | outcome (HaCat [1]) | max response (KB-3-1) 12% | outcome (HACAT [2]) | Potency (MCC-13)

CS(=O)(=O)c1ccc(-n2nc(C(F)(F)F)cc2-c2ccc(F)cc2)cc1
inactive: max response (HEK293) 1.42% | outcome (HaCat [1]) | max response (KB-3-1) -2.3% | max response (NIH3T3) -2.48% | outcome (HACAT [2])

CN(C)[C@@H]1C(=O)C(C(=O)NCN2CCCC2)=C(O)[C@@]2(O)C(=O)C3=C(O)c4c(O)cccc4[C@@](C)(O)C3C[C@@H]12 (stereo not given in full)
inactive: max response (HaCat [1]) -12.7% | max response (KB-3-1) 3.68% and -3.42% | max response (NIH3T3) 1.26% | Potency (MCC-13)

COC(=O)Nc1nc2ccc(C(=O)C3CC3)cc2[nH]1
active: Potency (CRL-7250) 2.99 µM | Potency (HEK293) 0.75 µM | Potency (MCC-13) 7.5 µM
inactive: outcome (HaCat [1]) | outcome (HACAT [2])

COc1ccc(/C=C/C(=O)Nc2ccccc2C(=O)O)cc1OC
inactive: Potency (P93_24) | Potency (P94_40) | Potency (PAD) | Potency (PC26) | Potency (PC49) | Potency (SC27B) | Potency (TAB109) | Potency (TAB113) | Potency (TAB165) | max response (CRL-7250) 2.22% | max response (HEK293) 0.531% | max response (KB-3-1) -5.53% and 8.2% | max response (NIH3T3) -8.92%

NS(=O)(=O)c1ccc(-n2nc(C(F)(F)F)cc2-c2ccc(Cl)cc2)cc1
inactive: outcome (HaCat [1]) | max response (KB-3-1) -3.63% | max response (NIH3T3) -15.5% | outcome (HACAT [2])
